Experimental data reported in the supplement of paper PMC4022240.
± gives the standard deviation.

How the values were obtained:
Test in all cases: peptide microarray binding signal (635 nm), min-max normalized on array (fraction of array maximum); higher = stronger binding
Conditions in all cases: peptide region: H3 1-13
[1] = target: T1, HaloTag-ATRX ADD domain (163-292)
T1 chain: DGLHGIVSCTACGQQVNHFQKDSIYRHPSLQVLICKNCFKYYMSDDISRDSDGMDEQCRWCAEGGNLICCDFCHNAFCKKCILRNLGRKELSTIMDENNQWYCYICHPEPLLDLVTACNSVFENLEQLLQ
Protocol: (§1)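 Histone 13-mer peptides were synthesized as cellulose conjugates with a C-terminal 20-atom PEG linker and printed in triplicate on nitrocellulose. The sequence given is the unmodified backbone; PTMs (Kme1/2/3, Kac, Sph/Tph, Rme/Rme2a/Rme2s, Rcit) are listed in the label and the 'peptide modifications' condition. Slides were probed at 4 °C for 1 h with biotin-labelled (HQ)5-HaloTag reader fusions (ATRX-ADD, ING2-PHD) then streptavidin-Alexa647, or with rabbit histone antibodies then anti-rabbit Alexa647. The mean 635 nm signal of the triplicate spots was scaled 0-1 between the lowest and highest values on each array.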

[2] = target: HaloTag-ING2 PHD (mouse Ing2 200-280)
Protocol: as §1

[3] = target: anti-H3K4me3 antibody ab8580
Protocol: as §1

[4] = target: anti-H3K9me3 antibody ab8898
Protocol: as §1

[5] = peptide modifications: H3K9me2 H3S10ph, binder concentration: 1:2,000 dilution
[6] = peptide modifications: H3K9me2 H3S10ph, binder concentration: 1:10,000 dilution
[7] = peptide modifications: H3K9me3, binder concentration: 1:2,000 dilution
[8] = peptide modifications: H3K9me3, binder concentration: 1:10,000 dilution
[9] = peptide modifications: H3K9me3 H3S10ph, binder concentration: 1:2,000 dilution
[10] = peptide modifications: H3K9me3 H3S10ph, binder concentration: 1:10,000 dilution
[11] = peptide modifications: H3R2cit H3K4ac, binder concentration: 1:2,000 dilution
[12] = peptide modifications: H3R2cit H3K4ac, binder concentration: 1:10,000 dilution
[13] = peptide modifications: H3R2cit H3K4me1, binder concentration: 1:2,000 dilution
[14] = peptide modifications: H3R2cit H3K4me1, binder concentration: 1:10,000 dilution
[15] = peptide modifications: H3R2cit H3K4me2, binder concentration: 1:2,000 dilution
[16] = peptide modifications: H3R2cit H3K4me2, binder concentration: 1:10,000 dilution
[17] = peptide modifications: H3R2cit H3K4me3, binder concentration: 1:2,000 dilution
[18] = peptide modifications: H3R2cit H3K4me3, binder concentration: 1:10,000 dilution
[19] = peptide modifications: H3R2cit H3K9ac, binder concentration: 1:2,000 dilution
[20] = peptide modifications: H3R2cit H3K9ac, binder concentration: 1:10,000 dilution
[21] = peptide modifications: H3R2cit H3K9me1, binder concentration: 1:2,000 dilution
[22] = peptide modifications: H3R2cit H3K9me1, binder concentration: 1:10,000 dilution
[23] = peptide modifications: H3R2cit H3K9me2, binder concentration: 1:2,000 dilution
[24] = peptide modifications: H3R2cit H3K9me2, binder concentration: 1:10,000 dilution

Binder: ARTKQTARKSTGG [H3 1-13 A R T K Q T A R Kme2 Sph T G G]
- peptide microarray binding signal ([1]; peptide modifications: H3K9me2 H3S10ph, binder concentration: 50 nM): 0.0356 ± 0.0038
- peptide microarray binding signal ([1]; peptide modifications: H3K9me2 H3S10ph, binder concentration: 500 nM): 0.0593 ± 0.0025
- peptide microarray binding signal ([2]; peptide modifications: H3K9me2 H3S10ph, binder concentration: 10 nM): 0.00615 ± 8.7e-05
- peptide microarray binding signal ([2]; peptide modifications: H3K9me2 H3S10ph, binder concentration: 100 nM): 0.0145 ± 0.0016
- peptide microarray binding signal [3, 5]: 0.00119 ± 1.7e-05
- peptide microarray binding signal [3, 6]: 0.000456 ± 3.6e-05
- peptide microarray binding signal [4, 5]: 0.0144 ± 0.0017
- peptide microarray binding signal [4, 6]: 0.00375 ± 0.00021

Binder: ARTKQTARKSTGG [H3 1-13 A R T K Q T A R Kme3 S T G G]
- peptide microarray binding signal ([1]; peptide modifications: H3K9me3, binder concentration: 50 nM): 0.422 ± 0.025
- peptide microarray binding signal ([1]; peptide modifications: H3K9me3, binder concentration: 500 nM): 0.417 ± 0.049
- peptide microarray binding signal ([2]; peptide modifications: H3K9me3, binder concentration: 10 nM): 0.0205 ± 0.0055
- peptide microarray binding signal ([2]; peptide modifications: H3K9me3, binder concentration: 100 nM): 0.0183 ± 0.0029
- peptide microarray binding signal [3, 7]: 0.0544 ± 0.038
- peptide microarray binding signal [3, 8]: 0.0262 ± 0.0086
- peptide microarray binding signal [4, 7]: 0.228 ± 0.047
- peptide microarray binding signal [4, 8]: 0.169 ± 0.11

Binder: ARTKQTARKSTGG [H3 1-13 A R T K Q T A R Kme3 Sph T G G]
- peptide microarray binding signal ([1]; peptide modifications: H3K9me3 H3S10ph, binder concentration: 50 nM): 0.188 ± 0.014
- peptide microarray binding signal ([1]; peptide modifications: H3K9me3 H3S10ph, binder concentration: 500 nM): 0.207 ± 0.011
- peptide microarray binding signal ([2]; peptide modifications: H3K9me3 H3S10ph, binder concentration: 10 nM): 0.00597 ± 0.00034
- peptide microarray binding signal ([2]; peptide modifications: H3K9me3 H3S10ph, binder concentration: 100 nM): 0.0173 ± 0.0046
- peptide microarray binding signal [3, 9]: 0.00283 ± 0.001
- peptide microarray binding signal [3, 10]: 0.000913 ± 0.00014
- peptide microarray binding signal [4, 9]: 0.085 ± 0.021
- peptide microarray binding signal [4, 10]: 0.049 ± 0.01

Binder: ARTKQTARKSTGG [H3 1-13 A Rcit T Kac Q T A R K S T G G]
- peptide microarray binding signal ([1]; peptide modifications: H3R2cit H3K4ac, binder concentration: 50 nM): 0.0109 ± 0.00013
- peptide microarray binding signal ([1]; peptide modifications: H3R2cit H3K4ac, binder concentration: 500 nM): 0.045 ± 0.0051
- peptide microarray binding signal ([2]; peptide modifications: H3R2cit H3K4ac, binder concentration: 10 nM): 0.0563 ± 0.014
- peptide microarray binding signal ([2]; peptide modifications: H3R2cit H3K4ac, binder concentration: 100 nM): 0.125 ± 0.011
- peptide microarray binding signal [3, 11]: 0.00725 ± 0.0029
- peptide microarray binding signal [3, 12]: 0.00656 ± 0.0011
- peptide microarray binding signal [4, 11]: 0.00782 ± 0.0003
- peptide microarray binding signal [4, 12]: 0.0049 ± 0.00038

Binder: ARTKQTARKSTGG [H3 1-13 A Rcit T Kme Q T A R K S T G G]
- peptide microarray binding signal ([1]; peptide modifications: H3R2cit H3K4me1, binder concentration: 50 nM): 0.00831 ± 0.00021
- peptide microarray binding signal ([1]; peptide modifications: H3R2cit H3K4me1, binder concentration: 500 nM): 0.0204 ± 0.0024
- peptide microarray binding signal ([2]; peptide modifications: H3R2cit H3K4me1, binder concentration: 10 nM): 0.0217 ± 0.0012
- peptide microarray binding signal ([2]; peptide modifications: H3R2cit H3K4me1, binder concentration: 100 nM): 0.148 ± 0.015
- peptide microarray binding signal [3, 13]: 0.0371 ± 0.0013
- peptide microarray binding signal [3, 14]: 0.02 ± 0.0022
- peptide microarray binding signal [4, 13]: 0.00468 ± 0.0004
- peptide microarray binding signal [4, 14]: 0.00202 ± 3.2e-05

Binder: ARTKQTARKSTGG [H3 1-13 A Rcit T Kme2 Q T A R K S T G G]
- peptide microarray binding signal ([1]; peptide modifications: H3R2cit H3K4me2, binder concentration: 50 nM): 0.00959 ± 0.00044
- peptide microarray binding signal ([1]; peptide modifications: H3R2cit H3K4me2, binder concentration: 500 nM): 0.0222 ± 0.0016
- peptide microarray binding signal ([2]; peptide modifications: H3R2cit H3K4me2, binder concentration: 10 nM): 0.0839 ± 0.0012
- peptide microarray binding signal ([2]; peptide modifications: H3R2cit H3K4me2, binder concentration: 100 nM): 0.149 ± 0.043
- peptide microarray binding signal [3, 15]: 0.126 ± 0.023
- peptide microarray binding signal [3, 16]: 0.128 ± 0.017
- peptide microarray binding signal [4, 15]: 0.00533 ± 0.00032
- peptide microarray binding signal [4, 16]: 0.00352 ± 0.00019

Binder: ARTKQTARKSTGG [H3 1-13 A Rcit T Kme3 Q T A R K S T G G]
- peptide microarray binding signal ([1]; peptide modifications: H3R2cit H3K4me3, binder concentration: 50 nM): 0.0156 ± 0.00085
- peptide microarray binding signal ([1]; peptide modifications: H3R2cit H3K4me3, binder concentration: 500 nM): 0.0357 ± 0.0095
- peptide microarray binding signal ([2]; peptide modifications: H3R2cit H3K4me3, binder concentration: 10 nM): 0.131 ± 0.042
- peptide microarray binding signal ([2]; peptide modifications: H3R2cit H3K4me3, binder concentration: 100 nM): 0.19 ± 0.089
- peptide microarray binding signal [3, 17]: 0.476 ± 0.19
- peptide microarray binding signal [3, 18]: 0.28 ± 0.066
- peptide microarray binding signal [4, 17]: 0.0852 ± 0.028
- peptide microarray binding signal [4, 18]: 0.0601 ± 0.039

Binder: ARTKQTARKSTGG [H3 1-13 A Rcit T K Q T A R Kac S T G G]
- peptide microarray binding signal ([1]; peptide modifications: H3R2cit H3K9ac, binder concentration: 50 nM): 0.0152 ± 0.00082
- peptide microarray binding signal ([1]; peptide modifications: H3R2cit H3K9ac, binder concentration: 500 nM): 0.0454 ± 0.005
- peptide microarray binding signal ([2]; peptide modifications: H3R2cit H3K9ac, binder concentration: 10 nM): 0.0489 ± 0.0051
- peptide microarray binding signal ([2]; peptide modifications: H3R2cit H3K9ac, binder concentration: 100 nM): 0.0881 ± 0.024
- peptide microarray binding signal [3, 19]: 0.0231 ± 0.0037
- peptide microarray binding signal [3, 20]: 0.0127 ± 0.00061
- peptide microarray binding signal [4, 19]: 0.00818 ± 0.001
- peptide microarray binding signal [4, 20]: 0.00502 ± 0.00055

Binder: ARTKQTARKSTGG [H3 1-13 A Rcit T K Q T A R Kme S T G G]
- peptide microarray binding signal ([1]; peptide modifications: H3R2cit H3K9me1, binder concentration: 50 nM): 0.0233 ± 0.0034
- peptide microarray binding signal ([1]; peptide modifications: H3R2cit H3K9me1, binder concentration: 500 nM): 0.0804 ± 0.019
- peptide microarray binding signal ([2]; peptide modifications: H3R2cit H3K9me1, binder concentration: 10 nM): 0.0313 ± 0.0068
- peptide microarray binding signal ([2]; peptide modifications: H3R2cit H3K9me1, binder concentration: 100 nM): 0.0512 ± 0.0034
- peptide microarray binding signal [3, 21]: 0.00831 ± 0.0015
- peptide microarray binding signal [3, 22]: 0.0097 ± 0.00085
- peptide microarray binding signal [4, 21]: 0.0064 ± 0.00042
- peptide microarray binding signal [4, 22]: 0.00375 ± 0.00014

Binder: ARTKQTARKSTGG [H3 1-13 A Rcit T K Q T A R Kme2 S T G G]
- peptide microarray binding signal ([1]; peptide modifications: H3R2cit H3K9me2, binder concentration: 50 nM): 0.0526 ± 0.0021
- peptide microarray binding signal ([1]; peptide modifications: H3R2cit H3K9me2, binder concentration: 500 nM): 0.112 ± 0.0057
- peptide microarray binding signal ([2]; peptide modifications: H3R2cit H3K9me2, binder concentration: 10 nM): 0.0306 ± 0.0059
- peptide microarray binding signal ([2]; peptide modifications: H3R2cit H3K9me2, binder concentration: 100 nM): 0.056 ± 0.011
- peptide microarray binding signal [3, 23]: 0.0151 ± 0.001
- peptide microarray binding signal [3, 24]: 0.013 ± 0.0011
- peptide microarray binding signal [4, 23]: 0.0265 ± 0.0012
- peptide microarray binding signal [4, 24]: 0.00986 ± 0.00045
